A selection: hits, their analogues and other compounds. The true share with any hit is near 1.3%.
IDE cell activ – human IDE activators in live cells, primary screen, fluorescence polarization, HEK cells, FAbeta-B substrate; Insulin-degrading enzyme (Homo sapiens), P14735; FAbeta-B cleavage; 0% vehicle, 100% cell-free pure enzyme wells; activation, % at 5.96 µM; 340,000 tested, 0.073% active; AID 493087, 2011;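 active = activation above the mean of all tested compounds plus 3 SD, set per screening campaign, cut at about 17% in these data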
IDE cell inh – human IDE inhibitors in live cells, primary screen, fluorescence polarization, HEK cells, FAbetaB substrate. Insulin-degrading enzyme (Homo sapiens), P14735. FAbetaB cleavage. inhibition, % at 5.59 µM. 320,000 tested, 0.41% active. AID 434962, 2010;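 active = percent inhibition above the average of all tested compounds plus 3 SD, set per screening campaign, cut at about 16% in these data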;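 also: IDE supplied by intact live HEK cells; FP after avidin binding of uncleaved biotin substrate so inhibition keeps polarization high; 0% = DMSO wells and 100% = 60 µM reference IDE inhibitor Ii1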
eLon inh – inhibitors of E. coli Lon protease, primary screen, biochemical, fluorescence polarization; 360,000 tested, 0.42% active; inhibition, % at 7.94 µM; P0A9M0; purified E. coli Lon protease; in the data active = inhibition above about 13%, passing the limit was not always enough;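 also: 0% = enzyme with probe and DMSO and 100% = no enzyme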
PKA-R1A activ – activators of PKA-R1A holoenzyme, primary screen, biochemical, fluorescence polarization, Cy5-IP20, bovine R1A, mouse PKAc; activation, % at 11.4 µM; cAMP-dependent protein kinase type I-alpha regulatory subunit (Bos taurus) + …; AID 504707, 2011; 340,000 tested, 0.083% active; PKA-R1A dissociation; scaled: DMSO 0%, 113 µM cGMP 100%;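 active = percent activation above the mean of all tested compounds plus 3 SD, cut at about 19% in these data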;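 also: higher means more PKAc released from R1A so a rise in polarization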
Rin1 Abl inh – inhibitors of Rin1-Abl protein binding, primary screen, biochemical, TR-FRET | Tyrosine-protein kinase ABL1 (Homo sapiens) + Ras and Rab interactor 1 (Homo sapiens), … | inhibition, % at 7.35 µM | 360,000 tested, 0.4% active; in the data active = inhibition above about 5%, passing the limit was not always enough
PKA-R2B activ – activators of PKA-R2B holoenzyme, primary screen, biochemical, fluorescence polarization, Cy5-IP20, human | cAMP-dependent protein kinase catalytic subunit beta (Homo sapiens) + cAMP-dependent … | PKA-R2B holoenzyme dissociation; R2B truncated from residue 108, S112A mutant; 0% DMSO only, 100% 113 µM cGMP | activation, % at 11.4 µM | 340,000 tested, 0.079% active;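 active = activation above a cutoff set at the mean over all compounds plus 3 SD, cut at about 18% in these data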;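 also: higher means more holoenzyme dissociation and a rise in polarization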
IDE inh confirm – human IDE inhibitors in live cells, confirmation, fluorescence polarization, HEK cells, FAbetaB substrate; shares compounds with IDE cell inh; FAbetaB cleavage; inhibition, % at 5.59 µM; 1,200 tested, 51% active;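 active = mean inhibition across triplicate wells above the cutoff set by the earlier primary insulin-degrading enzyme screen, cut at about 16% in these data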;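 also: 0% = DMSO wells and 100% = 60 µM reference IDE inhibitor Ii1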
HEK293 tox – cytotoxicity in HEK cells, cytotoxicity control for IDE inhibitor project, cell-based, luminescence; shares compounds with IDE cell inh; HEK293 cytotoxicity, ATP luminescence; inhibition, % at 5.59 µM; 1,200 tested, 28% active; AID 449730, 2010; in the data active = inhibition above about 22%;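 also: 0% = vehicle wells and 100% = reference cytotoxic drug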
FP fluor counter – fluorescent or optically active artefacts, dose response, artefact control for IDE inhibitor project, biochemical, fluorescence polarization; IC50, µM; shares compounds with IDE cell inh; FP counterscreen for fluorescent artifacts, IDE probe project; 30 tested, under 10 active; call rule not given here
Active calls of the source: *.

How did COc1ccc(N=C(C)C2=C(O)c3ccccc3C2=O)cc1 do in these assays?
IDE cell activ: -5; IDE cell inh: 18*; eLon inh: -1; PKA-R1A activ: 2; Rin1 Abl inh: -1; PKA-R2B activ: -4; IDE inh confirm: 7; HEK293 tox: 16

What do the screens show for `COc1cc(NC(=O)C2=CC(c3cccs3)=NS(=O)(=O)N2C)cc(OC)c1OC`?
IDE cell activ: 11; IDE cell inh: 0; eLon inh: 1; PKA-R1A activ: 2; Rin1 Abl inh: 0; PKA-R2B activ: 0

Results for O=C1N(c2cccc3ccccc23)C(c2ccccc2)N2CCCN12 (stereo unspecified) ?
IDE cell activ: 1; IDE cell inh: 5; eLon inh: 17; PKA-R1A activ: 0; Rin1 Abl inh: -2; PKA-R2B activ: -2

Results for Cc1ccc(-c2cc(C(=O)Nc3ccc(S(=O)(=O)Nc4ncccn4)cc3)[nH]n2)c(O)c1C ?
IDE cell activ: -26; IDE cell inh: 31*; eLon inh: 3; PKA-R1A activ: -1; Rin1 Abl inh: 0; PKA-R2B activ: -6; IDE inh confirm: 20*; HEK293 tox: 10

How did COC(=O)c1cc(NC(=O)c2ccc(-c3ccccc3)cc2)ccc1Cl do in these assays?
IDE cell activ: -19; IDE cell inh: 30*; eLon inh: 3; PKA-R1A activ: -16; Rin1 Abl inh: -17; PKA-R2B activ: -7; IDE inh confirm: 9; HEK293 tox: 28*

How did O=C(NCCN1CCOCC1)/C(=C/c1ccc(Cl)cc1)NC(=O)c1ccccc1 do in these assays?
IDE cell activ: 0; IDE cell inh: 4; eLon inh: -3; PKA-R1A activ: 0; Rin1 Abl inh: 1; PKA-R2B activ: 5

What do the screens show for `O=c1oc2ccc3ccccc3c2cc1-c1nnc(-c2ccccc2)o1`?
IDE cell activ: 2; IDE cell inh: 8; eLon inh: -4; PKA-R1A activ: 6; Rin1 Abl inh: -1; PKA-R2B activ: 9

What do the screens show for `CCc1cc(=O)oc2cc(OCC(=O)N3CCC(C(N)=O)CC3)ccc12`?
IDE cell activ: 1; IDE cell inh: 3; eLon inh: 5; PKA-R1A activ: 2; Rin1 Abl inh: -4; PKA-R2B activ: 13

How did COc1ccc(C2C3=C(CC(C)(C)CC3=O)Oc3ncn(Cc4ccccc4)c(=N)c32)cc1 (stereo unspecified) do in these assays?
IDE cell activ: 1; IDE cell inh: -1; eLon inh: 6; PKA-R1A activ: 3; Rin1 Abl inh: 1; PKA-R2B activ: -2

What do the screens show for `COc1ccc(C2C=C(Nc3ccccc3)C(=O)N2c2ccccc2)cc1OC` (stereo unspecified)?
IDE cell activ: 0; IDE cell inh: 17*; eLon inh: -22; PKA-R1A activ: -2; Rin1 Abl inh: 1; PKA-R2B activ: -2; IDE inh confirm: -1; HEK293 tox: 23*

How did O=C(/C=C/c1ccc(O)c(O)c1)O[C@@H]1C[C@](O)(C(=O)O)C[C@@H](O)[C@H]1O do in these assays?
IDE cell activ: 0; IDE cell inh: 5; eLon inh: -8; PKA-R1A activ: 3; Rin1 Abl inh: 4; PKA-R2B activ: -3

What do the screens show for `O=C(Nc1nc(-c2ccccn2)cs1)c1ncc(Cl)c(Cl)c1Cl`?
IDE cell activ: 1; IDE cell inh: -1; eLon inh: -1; PKA-R1A activ: 7; Rin1 Abl inh: 1; PKA-R2B activ: -2

Results for CC(=O)Nc1ccc(-c2ccnc3c2CC(C)(C(=O)NCC2CC2)O3)cc1 (stereo unspecified) ?
eLon inh: -5; Rin1 Abl inh: -4

High-throughput results as filed in PubChem.
